Screen size: about 68,000 compounds; about 2,700 (4%) showed an effect of 50% or more. Only a selection was taken, and strong results are over-represented in it overall.

This assay concerns Plasmodium berghei. The assay is described as follows: Screen against P. berghei liver stage (PbLuc), transformed with Luciferase, at 2uM. Particulars: tested at 2 uM. It counts as functional, HepG2.
Consider `Cc1ccc(CCC(=O)N2CCOCC2c2ncon2)c(C)c1` (stereo not given), for which the INHIBITION stood at 35.23%. Consider `CN(C)C(C(=O)N1CCC(N2CCSCC2)CC1)c1ccccc1F` (stereo not given), for which the INHIBITION was 4.18%.

Turning to `CCc1nnc(Nc2cccc(C3CCCN(CC(C)(C)C)C3)n2)s1` (stereo not given), the INHIBITION was determined as 53.05%. For `CCOCCN1CCN(Cc2cccc(C(=O)N(C)C)c2)CC1C` (stereo not given), the INHIBITION is given as 30.29%. Take `Cc1ccccc1CN(C)C(=O)CN1CCOC(Cn2cncn2)C1` (stereo not given): the INHIBITION amounted to 2.07%. With `N[C@H]1CN(CCOc2ccc(F)cc2)C[C@@H]1C1CC1` the figure was 55.85%. For `CCn1ccnc1CN1CCCN(C(=O)COC2CCCCC2)CC1`, the INHIBITION is -2.87%.

Take `Cc1cc(C(O)CCNC(=O)c2ccc(Cl)s2)c(C)o1` (stereo not given): the INHIBITION was -16.88%. In the case of `CCC(CNC(=O)NCc1cc[nH]n1)N1CCCC1` (stereo not given) it was 76.6%; in that of `CS(=O)(=O)c1ccccc1NCc1ccc(Cn2ccnc2)cc1`, 6.78%. For the compound `O=C1NCC(C(=O)Nc2ncc(Cc3ccccc3)s2)N1` (stereo not given), the INHIBITION amounted to 53.98%. With `CC(=O)N(Cc1noc(C2CC2)n1)C1CCN(Cc2ccccn2)C1` (stereo not given) the figure was -1.02%; with `O=C(NCc1nc[nH]n1)c1cc(COc2cccc(F)c2)[nH]n1`, 10.22%; with `OCC(O)CN1CCc2onc(-c3ccc(C(F)(F)F)cc3)c2C1` (stereo not given), -83.25%. Take `O=C(NCCn1cccc1)C1CCN(C2CCCCC2)CC1`: the INHIBITION amounted to 10.72%. Consider `Cc1nc(C(C)C)sc1C(C)N(C)C(=O)c1ccc(=O)n(C)c1` (stereo not given), for which the INHIBITION is -11.76%. Consider `CN1CCCCC[C@@H]2[C@@H]1[C@H](c1ccccc1)CN2C(=O)c1cccnc1`, for which the INHIBITION is recorded as 31.28%. On to `Cn1cnc2c1CCN(Cc1cccc(OCC(N)=O)c1)C2`, for which the INHIBITION worked out at 3.9%. Take `O=C(Nc1ncn(CC(=O)N2CCCCCC2)n1)C1CCCC1`: the INHIBITION is on record as 35.23%. Regarding `Cc1ccc(CN2CCOC3(CCN(C(=O)C4CC=CC4)CC3)C2)cc1`, the INHIBITION worked out at -41.1%.

Take `CCN(CC)C(=O)C1CCC(=O)N(CCc2cccc(F)c2)C1` (stereo not given): the INHIBITION is 17.48%. For the compound `CNc1nc(N2CCN(Cc3ccsc3)C(CCO)C2)nc2c1CCC2` (stereo not given), the INHIBITION was found to be 35.43%. In the case of `Cc1cccc(C(=O)NCc2ccc(CS(N)(=O)=O)cc2)n1` it was -45.83%; in that of `CN1C(=O)CCC12CCN(c1ccc(C#N)cn1)CC2`, 5.22%; in that of `CC(=O)Nc1ccc(CNc2ccn(Cc3ccccc3)n2)cc1`, 35.56%.

Regarding `COc1ccc(C(C)CCNC2CCN(c3ccccn3)CC2)cc1` (stereo not given), the INHIBITION is listed as 3.2%. With `CC(C(=O)NCc1ccnc(OC2CCCC2)c1)n1cncn1` (stereo not given), the INHIBITION stood at -5.34%. Regarding `Cc1cc2nc(CO[C@H]3CN(C4CCCCC4)C[C@H]3F)[nH]c2cc1C`, the INHIBITION is 18.65%.

On to `CN(Cc1cccnc1)C1CCCN(Cc2noc(C3CC3)n2)C1` (stereo not given), for which the INHIBITION is 42.12%. With `CC(C)N(C)C(=O)C1CCC(=O)N(CCc2cccc(F)c2)C1` (stereo not given) the figure was 68.39%. As for `CCOc1ccc(Br)cc1C1CCCN1` (stereo not given), the INHIBITION was 53.55%. As to `CN1CCC(Cc2noc(CCc3nc4ccccc4nc3O)n2)CC1`, the INHIBITION came to -14%. With `Cn1nc(CN2CCOCC2)c2c1CN(Cc1ccsc1)C2` the figure was 57.85%; with `Cc1cnn(CC2CN(Cc3cccnc3)CCO2)c1` (stereo not given), 41.76%; with `CN(Cc1ccco1)Cc1ccccc1CNC(=O)c1cnc[nH]1`, 21.27%. As for `CNC(=O)c1sccc1N(C)S(=O)(=O)c1ccc(Cl)cc1`, the INHIBITION was 1.37%. With `CCCNC(=O)c1cc2c(c3ccccc3n2C)n1C(=O)N(C)C`, the INHIBITION was -15.3%. In the case of `CCCC(NC(=O)NCc1cccc(N(C)C)n1)c1ccccn1` (stereo not given) it was -40.08%. In the case of `COc1ccc(C)c2c1N(C(=O)c1ccc3nnc(C)n3c1)CCC2` it was 61.06%; in that of `Cc1nc(N)sc1C(=O)N1CCCC(c2nccn2CCCN(C)C)C1` (stereo not given), 29.02%; in that of `c1cnc(N2CCC3(CCCN(Cc4ccncc4)C3)CC2)nc1`, 4.89%. `CCCNC(=O)CN1CCOC(CC)C1` (stereo not given): the INHIBITION is on record as 60.52%. On to `O=C(NCc1ccccc1)C1CN(c2ccccn2)CCO1` (stereo not given), for which the INHIBITION is given as 82.2%.

For the compound `O=C(Cc1cccs1)N1CC[C@H]2[C@H]1CCN2Cc1cccnc1`, the INHIBITION was 7.33%. In the case of `CCCc1n[nH]c(C2CN(Cc3nnc(C4CC4)n3C)CCO2)n1` (stereo not given), the INHIBITION was 30.05%. As for `N#Cc1ncn(CCC(=O)Nc2ccc(F)c(F)c2)n1`, the INHIBITION was found to be 57.92%.

In the case of `CNC(=O)CCOC(=O)c1cccc(-n2cccn2)c1`, the INHIBITION turned out to be 55.25%.

As to `COc1cccc(Cn2cc(C3=CCN(CCO)CC3)cn2)c1`, the INHIBITION was found to be 13.24%.

As for `Cc1ccc(CCNc2ncc(C)c(-c3ccnn3C)n2)s1`, the INHIBITION turned out to be -33.54%. For `NC(=O)COc1cccc(CN2CCCC2c2ccc[nH]2)c1` (stereo not given), the INHIBITION was -4.58%. For `O=C(c1cscn1)N1CCC2(CN(Cc3ccoc3)C2)C1`, the INHIBITION is 46.87%. Consider `CC(=O)N[C@@H]1CN(C2CCN(c3cccc(C)c3C)CC2)C[C@H]1C(C)C`, for which the INHIBITION turned out to be 29.13%. Regarding `CC(=O)N1N=C(c2ccccc2)OC1C(=O)NCCc1ccc(O)cc1` (stereo not given), the INHIBITION is 26.64%.

Consider `CN(Cc1ccco1)C[C@H]1OC[C@@H]2CCN(Cc3nccs3)C[C@@H]21`, for which the INHIBITION is -13.27%. In the case of `CCn1nc(C)c2c1cnn2CCNS(=O)(=O)c1cccs1` it was 61.77%; in that of `CCc1nc(NC2CCCN(C(=O)c3cccs3)C2)c2cnn(C)c2n1` (stereo not given), -33.35%; in that of `COCCN(Cc1nc2c(cnn2C)c(=O)[nH]1)Cc1ccco1`, -16.42%. For `Cc1cc(CNc2nccc(N)n2)c2[nH]c(C)c(C)c2c1`, the INHIBITION is recorded as -5.41%. As to `Cn1cncc1CN1C[C@@H]2OCCN(c3ncccn3)[C@@H]2C1`, the INHIBITION is 25.02%.

As to `Cc1ccc(N2C[C@H]3CCC[C@@H](CN4CCOCC4)[C@H]3C2)nn1`, the INHIBITION turned out to be -7.49%. Consider `CN(C)CC1(O)CCCN(C(=O)c2ccccc2-n2cccn2)C1` (stereo not given), for which the INHIBITION is on record as -6.64%.

As to `CN(C)CC1CSCCCN1C(=O)c1ccc(-n2cccc2)cc1` (stereo not given), the INHIBITION is recorded as 15.49%. On to `O=C(Cc1ccccn1)N1CCc2nc(-c3cnccn3)nc(O)c2C1`, for which the INHIBITION is reported as 41.31%. Consider `CC(C(=O)N1CCN(c2ccccc2)CC1)n1cc(Br)cn1` (stereo not given), for which the INHIBITION was found to be -34.08%. In the case of `Cc1cc(=O)[nH]c(-n2nc(C)c(CCC(=O)Nc3nc(C)cs3)c2C)n1` it was -7.56%; in that of `Cc1nnsc1CN(C)Cc1ccc(C(=O)Nc2sccc2C#N)cc1`, 67.28%; in that of `Cn1cc(CN2CCc3c(CNC(=O)C4CC4)cncc3C2)cn1`, -5.13%. In the case of `CC(=O)NCCNC(=O)C1(Oc2cccnc2C)CCNCC1` it was 53.19%. On to `CCN(Cc1ccco1)C(=O)Nc1cc(C(F)(F)F)c[nH]c1=O`, for which the INHIBITION was found to be 28.65%.

Take `Cc1ccc(-c2nnc(CN3CCOC(Cn4cncn4)C3)o2)cc1` (stereo not given): the INHIBITION is listed as 51.46%. As to `CC[C@@H]1N(Cc2ccc(OC)cc2)CCC[C@]12CCC(=O)N2CCOC`, the INHIBITION is on record as 25.75%. As for `CC1(C)CC1(C(=O)N1CC(c2cccnc2)C1)c1ccc(F)cc1` (stereo not given), the INHIBITION is recorded as 41.05%. As for `CCCN1CCN(S(=O)(=O)c2ccccc2OC)[C@H]2CS(=O)(=O)C[C@H]21`, the INHIBITION is listed as 52.45%. Consider `COCCCN1CCCN(C(C)C(=O)Nc2cccc(I)c2)CC1` (stereo not given), for which the INHIBITION is 42.76%. With `Cc1cccc(CN2CC[C@@H]3[C@@H]2CCN3Cc2cccs2)n1` the figure was -18.6%. In the case of `c1cnc(N2CCO[C@H]3CN(CC4CCC4)C[C@H]32)cn1` it was 15.88%; in that of `Cn1c(CNc2c(F)cccc2-n2cccn2)cc(=O)n(C)c1=O`, 32.14%; in that of `Cc1nc(C(=O)N2CCOC(Cc3ccccc3)C2)co1` (stereo not given), 5.76%.

For `Cn1cncc1-c1nnc([C@H]2CCN(CC(C)(C)C)C2)o1`, the INHIBITION is -23.78%. Regarding `COc1cc(C(=O)N2CCCS2(=O)=O)ccc1C`, the INHIBITION was 9.9%.

Take `CCC(=O)N1CCCC(C(=O)c2cnn(-c3ccc(F)cc3)c2N)C1` (stereo not given): the INHIBITION is listed as -4.78%. Regarding `c1csc(CN2C[C@@H](n3cccn3)[C@H]3OCCC[C@H]32)c1`, the INHIBITION worked out at 51.85%. With `Clc1cccc(C[C@@H]2NCCC[C@@H]2Nc2ccccc2)c1`, the INHIBITION is recorded as 33.95%. For the compound `O=C(c1cncc(NCC2COc3ccccc3C2)n1)N1CCOCC1` (stereo not given), the INHIBITION was found to be 10.77%.

As for `CC(C)=CCN1CCN(C(=O)CSc2ccccn2)[C@H]2CS(=O)(=O)C[C@H]21`, the INHIBITION is 64.9%. `OC(CN1CCN(CC(F)F)CC1)c1ccc(Br)cc1` (stereo not given): the INHIBITION was 15.84%.

With `COCCNC(=O)[C@H]1C[C@@H]2CCN(c3nncs3)C[C@H]2O1`, the INHIBITION is reported as 21.08%. For `CCCS(=O)(=O)N1CCOC2(CCCN(c3ccccn3)C2)C1` (stereo not given), the INHIBITION was 2.39%. Turning to `CN(C)Cc1nn(C)c2c1CCN(C(=O)CC1CC1)C2`, the INHIBITION is on record as -1.31%. In the case of `Cc1nc(CN2CCN(c3nc4c(s3)c(C)nn4C)CC2)cs1` it was 36.88%. In the case of `CS(=O)(=O)N1CCCC1c1cccc(Nc2nccs2)n1` (stereo not given), the INHIBITION was determined as 69.91%. With `O=C(Nc1cn[nH]c1)c1ccc(O)nc1`, the INHIBITION is given as 45.75%.

Take `Cc1noc(C)c1CNC(=O)N(C1CC1)C(C)c1ccco1` (stereo not given): the INHIBITION was determined as 50.91%.

For the compound `CO[C@@H]1CO[C@@]2(CCCN(Cc3nc(C)cs3)C2)C1`, the INHIBITION is -61.54%. For the compound `FC(F)(F)c1cccc(N2CCC(NCc3cccnc3)CC2)c1`, the INHIBITION is 47.23%.

As for `O=C1N(CCc2ccccc2)CCCC12CCN(C(CO)CO)C2` (stereo not given), the INHIBITION was found to be 57.92%.

As to `Cn1nc(Cn2ccnc2)c2c1CN(Cc1ccoc1)C2`, the INHIBITION was determined as 4.26%. As for `COc1ccc2c(OCC(=O)NCC(F)(F)F)ccnc2c1`, the INHIBITION amounted to -26.08%.

`O=C(Cn1cccn1)Nc1ccc(N2CCOCC2)cc1`: the INHIBITION is on record as 45.12%. Turning to `CCOc1ccc2[nH]c(=O)c(CN3CCCC3c3ccccn3)cc2c1` (stereo not given), the INHIBITION is -97.01%. As for `COc1ncccc1NC(=O)N1CCCC1c1cc(C)no1` (stereo not given), the INHIBITION is recorded as 29.19%.

As to `CCCOc1cc(C)ccc1NC(=O)NCCC(=O)N(C)C`, the INHIBITION is on record as -36.17%.

In the case of `O=C(CCNS(=O)(=O)c1ccc(Cl)cc1)NCc1ccoc1`, the INHIBITION is recorded as -29.08%. As for `CC(NC(=O)N1CCCN(CC(F)F)CC1)c1ccco1` (stereo not given), the INHIBITION is 1.06%. For the compound `Cc1cc(C)n(C2CCCN(C(=O)CCNS(C)(=O)=O)C2)n1` (stereo not given), the INHIBITION turned out to be 15.31%.

(Values after ChEMBL document CHEMBL4513216, “Probing the Open Global Health Chemical Diversity Library for Multistage-Active Starting Points for Next-Generation Antimalarials” (ACS Infect Dis, 2020).)
